Pol kappa inh: inhibitors of human DNA polymerase kappa | Q9UBT6 | purified Pol kappa, fluorescent DNA synthesis assay, 10 min | Potency, µM (top dose mostly 107 µM), for inactives: at the highest dose activity, negative = inhibition, hits mostly inhibitors | actives 0.53% (n = 400,000) | AID 588579; further: potency means the concentration at half of the fitted maximal effect; on the % scale 0 is the no-effect control and ±100 the full control effect
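Inhibition of 10 nM Pol kappa is measured by a fluorescent read-out at 0 and 10 min following addition of 50 nM substrate (final), with a 15-min room-temperature compound preincubation.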
Pol eta inh: blocks human DNA polymerase eta activity; Q9Y253; recombinant Pol eta, fluorescent DNA replication assay; Potency, µM (titrated, usually from 114 µM), for inactives: at the top dose activity change, negative = inhibition, most hits filed as inhibitors; actives 1.2% (n = 390,000); AID 588591; further: potency means the concentration at half of the fitted maximal effect; on the % scale 0 is the no-effect control and ±100 the full control effect
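Pol eta at 10 nM preincubated with compounds 15 min at room temperature; reaction started with fluorescent substrate (50 nM final) and read kinetically at 0 and 10 min.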
Pol beta inh: inhibitors of human DNA polymerase beta; P06746; Pol beta primer extension/strand displacement, fluorescence kinetic; Potency, µM (top dose mostly 114 µM), inactives show at the top dose activity change, negative = inhibition, most hits filed as inhibitors; actives 1.3% (n = 340,000); AID 485314; further: potency means the concentration at half of the fitted maximal effect; on the % scale 0 is the no-effect control and ±100 the full control effect
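Pol beta (10 nM) was preincubated with compound for 15 min at room temperature. The reaction was then started with 50 nM substrate and read immediately and after a further 10 min at room temperature.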
POLI inh: blocks human DNA polymerase iota activity | Q9UNA4 | Pol iota fluorescent replication assay, 10 min | Potency, µM (series often up to 115 µM), inactives show top-dose activity, negative = inhibition, actives largely listed as inhibitors | actives 1% (n = 390,000) | AID 588590; further: potency means the concentration at half of the fitted maximal effect
Target sequence (Q9UNA4 whole entry, looked up): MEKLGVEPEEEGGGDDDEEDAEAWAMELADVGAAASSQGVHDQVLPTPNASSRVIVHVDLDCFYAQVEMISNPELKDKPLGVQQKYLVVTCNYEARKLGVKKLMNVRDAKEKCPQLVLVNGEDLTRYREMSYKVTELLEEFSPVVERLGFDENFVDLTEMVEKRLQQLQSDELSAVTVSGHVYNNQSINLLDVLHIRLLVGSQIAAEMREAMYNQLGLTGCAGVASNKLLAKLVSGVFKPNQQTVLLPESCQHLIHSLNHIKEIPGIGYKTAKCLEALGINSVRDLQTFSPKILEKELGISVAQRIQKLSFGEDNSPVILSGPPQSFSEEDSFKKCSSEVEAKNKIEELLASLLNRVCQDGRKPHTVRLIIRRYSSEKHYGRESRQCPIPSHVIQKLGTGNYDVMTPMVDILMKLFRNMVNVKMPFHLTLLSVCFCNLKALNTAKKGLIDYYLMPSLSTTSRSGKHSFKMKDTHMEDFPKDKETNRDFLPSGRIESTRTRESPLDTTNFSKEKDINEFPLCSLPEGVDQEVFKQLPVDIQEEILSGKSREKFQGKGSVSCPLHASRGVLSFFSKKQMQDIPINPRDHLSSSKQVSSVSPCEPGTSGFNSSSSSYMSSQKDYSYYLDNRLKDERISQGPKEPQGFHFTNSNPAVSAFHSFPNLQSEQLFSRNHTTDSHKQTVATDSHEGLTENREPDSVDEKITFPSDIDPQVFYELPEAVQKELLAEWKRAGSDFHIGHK
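Fluorescent replication assay read twice, at 0 min and 10 min after adding 50 nM (final) substrate. Enzyme (10 nM) and compounds were first incubated 15 min at room temperature; enzyme-free buffer wells were negative controls.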
12-LOX inh: inhibitors of human 12S-lipoxygenase ALOX12; purified 12hLO, xylenol orange hydroperoxide absorbance; actives 1.1% (n = 580,000); AID 1671190; Potency, µM (series often up to 108 µM), inactives show at the top dose activity change, negative = inhibition, actives largely listed as inhibitors; P18054; further: potency means the concentration at half of the fitted maximal effect; on the % scale 0 is the no-effect control and ±100 the full control effect
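Purified human 12hLO at 150 nM in 25 mM Hepes, 0.01% Triton X-100, pH 7.0, preincubated 15 min at room temperature with compound. Reaction started with 40 uM arachidonic acid, 30 min at room temperature. Hydroperoxide measured by Fe-xylenol orange, 573/405 nm absorbance ratio.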
PI5P4K alpha inh: inhibitors of human PI5P4K alpha; max response, %; PI5P4Kalpha enzyme, ADP-Glo luminescence, 60 min; hits give low values; P48426; actives 1.2% (n = 330,000); active means max response of -50% or lower; inconclusive means between -30% and -50%; inactive means -30% or higher; further: value at the top dose of about 77 µM; on the % scale 0 is the no-effect control and ±100 the full control effect
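Human PI5P4Kalpha with substrate in 0.038 M HEPES pH 7.4, 0.28 mM EGTA, 0.1% CHAPS, 5% DMSO; reaction started with 5 microM ATP (final), 60 min at room temperature. ADP formed read by ADP-Glo luminescence.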
Starred values were filed as active, the others as inactive; ? = inconclusive; · = not tested or not shown; [ ] = remark or other dose. A selection: hits, their analogues and other compounds. The true share with any hit is near 2.9%. Unless noted, the call rests on the fitted dose curve; in most records, active means well fitted inhibition curve with a large enough effect; inconclusive means small, poorly fitted or top-dose-only effect, or another doubt; inactive means no such curve, though single readings can be large or run the other way.

SMILES | Pol kappa inh | Pol eta inh | Pol beta inh | POLI inh | 12-LOX inh | PI5P4K alpha inh
COc1ccc(C)cc1NC(=O)C(C)N1CCOCC1 (configuration not stated) | -1.3% | -21.5% | 0.4% | 18.9% | 11.2µM* | 0.8
Cc1ccc(S(=O)(=O)c2nnn3c2nc(NC2CCN(Cc4ccccc4)CC2)c2ccccc23)cc1C | ? | -18.6% | 0.6% | 44.7µM* | · | -22.8
COC(=O)c1ccc(C(c2c(C)[nH][nH]c2=O)c2c(C)[nH][nH]c2=O)cc1 | 4.1% | -15.0% | 31.0% | -12.7% | 112.9% | -2.2
Cc1ccc(NS(=O)(=O)c2ccc(N/N=C/c3ccc([N+](=O)[O-])o3)c([N+](=O)[O-])c2)c(C)c1 | · | · | · | · | -10.9% | ·
Cc1nc2c(C(=O)NCc3ccccc3Cl)cnn2c(C)c1Cc1ccccc1 | -1.4%[60.1 µM] | -17.1% | -0.6% | 28.9% | ? | ·
Cc1ccc(CNC(=O)c2ccc(Cn3nc(C)c(Cl)c3C)o2)cc1 | -17.4% | ? | 50.1µM* | ? | ? | -0.8
C/C(=N\NC(=S)NCc1ccccc1)c1cccs1 | 1.0% | -20.5% | 0.8% | 38.2% | 39.8µM* | 4.4
CCOC(=O)c1sc(N2C(=O)C(O)=C(C(=O)c3ccc(C)o3)C2c2cccc([N+](=O)[O-])c2)nc1C (configuration not stated) | -1.0% | -7.9% | -11.4% | 36.1% | ? | -51.2*
CC(C)c1nc2sc3c(=O)[nH]c(=S)[nH]c3c2c2c1CCC2 | · | · | 32.1% | · | · | ·
O=C(NC(=S)Nc1ccc(S(=O)(=O)Nc2ncccn2)cc1)c1ccc(Br)cc1 | -10.8% | -16.6% | 3.2% | 23.0% | 20µM* | -9.5
Cc1nc2ccc([N+](=O)[O-])cc2c(=O)n1Cc1cccc(Br)c1 | -9.8% | -3.5% | 79.4µM* | 20.0% | -19.5% | -4.5
COC(=O)c1ccc(/C=C/C(=O)OCC(=O)Nc2ncc(Cl)cc2Cl)cc1 | 6.8% | -8.7% | · | 46.1% | 389.6% | -10.4
COc1ccc(N=Nc2cc(OC)c(N)cc2OC)cc1 | -10.1% | -14.1% | · | ? | 10.2% | -4.1
Cc1nc2c(C(=O)NCCC(C)C)c[nH]n2c(=O)c1Cc1ccccc1F | -11.5% | -3.3% | 70.8µM* | ? | -2.6% | ·
O=C(NCC(O)c1cccc(Cl)c1)Nc1nnc(C2CC2)s1 (configuration not stated) | · | · | · | · | 23.9% | ·
COc1ccc(Br)c2oc(S)cc(=O)c12 | -9.6% | -6.2% | 7.0% | ? | 6.31µM* | -19.0
O=C(N[C@@H]1CN(Cc2ccc(F)cc2)C[C@H]1CO)c1ccccc1 | · | · | · | · | 12.6µM* | ·
CCOc1ccc2ccccc2c1/C=N/NC(=O)c1ccncc1 | -11.0% | -4.0% | 20µM* | 6.1% | 448.1% | ?
CC1=C(C(=O)Nc2ccccc2)C(c2ccc(Cl)cc2)n2c(s/c(=C/c3cccc(OCC(=O)O)c3)c2=O)=N1 (configuration not stated) | -12.6% | 56.2µM* | 79.4µM* | ? | 44.7µM* | ?
CCN(CC)c1ccc(NC(=O)C2CCN(c3nnc(-n4cccc4)s3)CC2)c(C)c1 | -9.0% | 1.6% | 25.1µM* | ? | 2.8% | ·
O=C(CSc1nc2c([nH]c3ccccc32)c(=O)n1-c1ccccc1)N1CCCC1 | -2.5%[60.1 µM] | -9.7% | 20µM* | -5.1% | -10.3% | ·
Fc1ccc(-c2nnn(Cc3coc(-c4ccccc4)n3)n2)cc1 | · | · | · | · | 4.9% | ·
COc1cc(/C=N\N=C2/SC(CC(=O)O)C(=O)N2c2ccc(O)cc2)ccc1O (configuration not stated) | -7.5%[60.1 µM] | 5.2% | -28.1% | -9.8% | -0.8% | ·
CN(C)c1ccc(-c2nc(NC3CCNCC3)c3ccccc3n2)cc1 | 31.6µM* | · | · | · | ? | ·
CCOC(=O)C1=C(C)NC(=O)NC1c1nc2ccccc2n1CC (configuration not stated) | · | · | · | · | 12.8% | ·
COc1ccc(NS(=O)(=O)c2ccc(NC(=O)c3ccc(Br)cc3)cc2)nn1 | ? | -17.6% | 6.4% | -3.4% | -12.5% | -0.6
CNC(=O)c1ccc(CNc2nc(CCN)nc3sc(C)c(C)c23)o1 | · | · | · | · | 52.4% | ·
CN(Cc1ccccc1)C(=O)C[C@@H]1O[C@H](CNC(=O)Nc2cccc(F)c2)[C@@H](O)[C@H]1O | · | · | · | · | -3.9%[176 µM] | ·
Cc1[nH]c2ccccc2c1C(=O)CSc1ccc(Cl)cc1 | -8.3% | -18.0% | 0.8% | 128.1% | -20.5% | 4.9
COC(=O)C(C)Oc1ccc2c(c1)O/C(=C\c1ccco1)C2=O (configuration not stated) | ? | 44.7µM* | ? | 44.7µM* | ? | ?

Bioassay records as filed in PubChem BioAssay.
